Reference: PubChem BioAssay (Tox21)
Results filed as inconclusive are left out. Where a call stands in place of a potency, no number is given. Calls of active or inactive are those of the source. Unless noted, calls come from the whole dose curve.

Key:
[1] = Nuclear factor erythroid 2-related factor 2/antioxidant responsive element (Nrf2/ARE) small molecule agonists: qHTS cell viability counter screen in human keratinocytes (AID 1919968; active = well fitted cell-killing curve with a large enough effect in the repeat runs; note: nearly all actives have a fitted effect of over 55% in size; note: potency is the fitted concentration of half-maximal effect)
How it was run: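 Parallel cytotoxicity read: KeratinoSens HaCaT cells, compound treatment 23 h, viability by CellTiter-Fluor fluorescence 1 h post-reagent.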

[2] = Nuclear factor erythroid 2-related factor 2/antioxidant responsive element (Nrf2/ARE) small molecule agonists: luciferase reporter gene qHTS assay in human keratinocytes (AID 1919969); note: nearly all actives have a fitted effect of over 35% in size; note: potency is the fitted concentration of half-maximal effect
[3] = target: Gonadotropin-releasing hormone receptor (Homo sapiens) (UniProt P30968); test: Human gonadotropin-releasing hormone receptor (GnRHR) small molecule agonists, calcium flux assay in GnRHR-HEK293 cells (AID 1920063); note: nearly all actives have a fitted effect of over 35% in size
Gonadotropin-releasing hormone receptor (Homo sapiens), sequence (P30968 whole entry, looked up): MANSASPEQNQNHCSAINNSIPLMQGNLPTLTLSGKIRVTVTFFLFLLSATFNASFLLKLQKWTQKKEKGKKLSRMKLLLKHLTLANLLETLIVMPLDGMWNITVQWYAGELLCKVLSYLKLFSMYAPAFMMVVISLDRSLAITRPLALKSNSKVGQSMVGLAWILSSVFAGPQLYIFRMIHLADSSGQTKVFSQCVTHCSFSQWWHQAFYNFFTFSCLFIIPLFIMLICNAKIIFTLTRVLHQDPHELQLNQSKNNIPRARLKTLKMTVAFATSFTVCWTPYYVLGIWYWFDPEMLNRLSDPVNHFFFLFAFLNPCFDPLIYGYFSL
How it was run: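 Calcium flux, agonist mode, human GnRHR stably integrated in HEK293; dye 1 h at 37 C before compound; Ex/Em=480/540 kinetic read, 3 min; 15 concentrations, triplicate.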

[4] = G protein-coupled receptor (GPCR) small molecule agonists, calcium flux assay: HEK293 wild type cell line counter screen (AID 1920065)
How it was run: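 Non-specific calcium responders were flagged by adding DMSO-dissolved compounds to dye-loaded cells and reading 480/540 nm fluorescence each second for 3 min; ATP served as positive control.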

[5] = p53 small molecule agonists, cell-based qHTS assay with human liver microsomes (AID 1963577)
How it was run: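 Fluorescence of the beta-lactamase reporter in p53RE-bla cells, detected with LiveBLAzer substrate (2 h, room temperature, dark), served as the read-out after 16 h compound exposure at 37 C with human liver microsomes and NADPH, each 0.5 mg/mL final.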

[6] = p53 small molecule agonists, cell-based qHTS assay with rat liver microsomes (AID 1963578)
How it was run: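 Cells carrying a p53 response element–beta-lactamase reporter were plated and rested 5 h, then dosed with compound in DMSO plus rat liver microsomes and NADPH, each at 0.5 mg/mL final. After 16 h at 37 C, LiveBLAzer substrate was added for 2 h.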

[7] = p53 small molecule agonists, cell-based qHTS assay with human liver microsomes: qHTS cell viability counter screen (AID 1963579); note: nearly all actives have a fitted effect of over 45% in size
How it was run: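 Cytotoxicity counter screen: p53RE-bla, 4,000 cells/well; 5 h settle, 37 C/5% CO2; cpd + HLM 0.5 mg/mL + NADPH 0.5 mg/mL (final); 16 h, 37 C; CellTiter-Glo, 30 min RT, luminescence.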

[8] = p53 small molecule agonists, cell-based qHTS assay with rat liver microsomes: qHTS cell viability counter screen (AID 1963580); note: nearly all actives have a fitted effect of over 45% in size
How it was run: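 Counter screen for cytotoxicity under metabolic activation: rat liver microsomes and NADPH, 0.5 mg/mL final each, added with compounds to p53RE-bla HCT-116 cells; 16 h at 37 C, then ATP luminescence read.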

[9] = p53 small molecule agonists, cell-based qHTS assay: qHTS cell viability counter screen (AID 1963581); note: nearly all actives have a fitted effect of over 45% in size
How it was run: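 Multiplexed with the reporter read, a CellTiter-Glo step (30 min, room temperature) gauges ATP-based viability of HCT-116 p53RE-bla cells after 16 h compound incubation at 37 C.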

[10] = p53 small molecule agonists, cell-based qHTS assay (AID 1963582; active = well fitted activation curve with a large enough effect in the signal ratio in the repeat runs, not every such curve was filed as active; the % refers to the signal ratio)
How it was run: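 Beta-lactamase reporter cells (p53RE-bla) treated with compounds for 16 h at 37 C; FRET substrate, 2 h, room temperature; fluorescence intensity.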

[11] = target: 5-hydroxytryptamine receptor 2A (Homo sapiens) (UniProt P28223); test: 5-hydroxytryptamine receptor 2A (HTR2A) small molecule antagonists, cell-based qHTS assay (AID 1963586); note: nearly all actives have a fitted effect of over 45% in size; note: potency is the fitted concentration of half-maximal effect
5-hydroxytryptamine receptor 2A (Homo sapiens), sequence (P28223 whole entry, looked up): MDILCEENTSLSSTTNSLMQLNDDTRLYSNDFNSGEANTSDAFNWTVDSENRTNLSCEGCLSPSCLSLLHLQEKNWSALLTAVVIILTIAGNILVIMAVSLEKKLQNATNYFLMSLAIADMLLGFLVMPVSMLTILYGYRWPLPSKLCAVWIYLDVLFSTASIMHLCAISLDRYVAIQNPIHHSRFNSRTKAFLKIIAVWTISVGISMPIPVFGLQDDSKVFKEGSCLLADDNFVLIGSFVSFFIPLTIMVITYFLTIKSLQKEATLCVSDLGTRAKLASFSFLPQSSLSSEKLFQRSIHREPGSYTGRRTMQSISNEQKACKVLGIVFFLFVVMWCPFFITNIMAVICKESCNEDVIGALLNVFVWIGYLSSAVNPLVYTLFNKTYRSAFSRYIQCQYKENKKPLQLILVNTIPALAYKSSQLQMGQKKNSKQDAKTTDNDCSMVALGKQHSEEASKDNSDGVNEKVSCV
How it was run: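 CHO cells stably expressing human HTR2A were plated for 18 h at 37 C, then loaded with calcium dye for 1 h. Compounds were preincubated 5 min at room temperature before DOI (4 nM solution) was added. Kinetic fluorescence was read for 3 min.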

[12] = target: Muscarinic acetylcholine receptor M1 (Homo sapiens) (UniProt P11229); test: Cholinergic receptor muscarinic 1 (CHRM1) small molecule antagonists, cell-based qHTS assay (AID 1963588); note: nearly all actives have a fitted effect of over 40% in size
Muscarinic acetylcholine receptor M1 (Homo sapiens), sequence (P11229 whole entry, looked up): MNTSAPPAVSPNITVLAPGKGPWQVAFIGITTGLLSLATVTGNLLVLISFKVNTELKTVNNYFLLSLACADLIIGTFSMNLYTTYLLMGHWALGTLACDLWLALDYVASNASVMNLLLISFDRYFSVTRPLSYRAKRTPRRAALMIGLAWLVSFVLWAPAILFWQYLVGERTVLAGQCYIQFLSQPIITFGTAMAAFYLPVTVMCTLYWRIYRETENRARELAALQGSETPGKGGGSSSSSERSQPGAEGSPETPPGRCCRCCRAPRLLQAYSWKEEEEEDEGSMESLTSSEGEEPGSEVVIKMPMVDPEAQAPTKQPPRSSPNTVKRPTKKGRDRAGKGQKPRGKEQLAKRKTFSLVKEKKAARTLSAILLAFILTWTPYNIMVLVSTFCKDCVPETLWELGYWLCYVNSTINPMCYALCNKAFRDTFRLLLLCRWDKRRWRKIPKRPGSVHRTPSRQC
How it was run: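 Compounds were tested at 15 concentrations in three independent runs. Dye-loaded CHRM1-CHO cells were exposed 5 min at room temperature before stimulation by acetylcholine added at 50nM. Intracellular calcium was read kinetically on FDSS for 3 min.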

[13] = target: Muscarinic acetylcholine receptor M1 (Homo sapiens) (UniProt P11229); test: Cholinergic receptor muscarinic 1 (CHRM1) small molecule agonists, cell-based qHTS assay (AID 1963589); note: nearly all actives have a fitted effect of over 35% in size
How it was run: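 qHTS, 15-point titration, 3 independent runs: compounds pin-transferred onto dye-loaded CHRM1-CHO cells (human M1), calcium fluorescence followed every second to detect agonism.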

[14] = cAMP Responsive Elements (CRE) small molecule agonists, cell-based qHTS assay (AID 1963590)
How it was run: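 Quantitative HTS for CRE agonists: HEK 293T CRE-bla cells, overnight plating, 3 h compound incubation at 37 C/5% CO2, then 2 h room-temperature LiveBLAzer B/G FRET substrate loading.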

[15] = cAMP Responsive Elements (CRE) small molecule antagonists, cell-based qHTS assay (AID 1963591; active = well fitted inhibition curve with a large enough effect in the signal ratio in the repeat runs, not every such curve was filed as active; the % refers to the signal ratio)
How it was run: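 Fluorescence intensity from cleaved LiveBLAzer B/G substrate (2 h, room temperature) quantified CRE-bla activity in HEK 293T cells exposed 3 h to compound with 0.25 uM final NKH477.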

[16] = target: Beta-2 adrenergic receptor (Homo sapiens) (UniProt P07550); test: Adrenergic beta2 receptor (ADRB2) small molecule agonists, cell-based qHTS assay (AID 1963593);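 note: CHO cells stably overexpressing human ADRB2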
Beta-2 adrenergic receptor (Homo sapiens), sequence (P07550 whole entry, looked up): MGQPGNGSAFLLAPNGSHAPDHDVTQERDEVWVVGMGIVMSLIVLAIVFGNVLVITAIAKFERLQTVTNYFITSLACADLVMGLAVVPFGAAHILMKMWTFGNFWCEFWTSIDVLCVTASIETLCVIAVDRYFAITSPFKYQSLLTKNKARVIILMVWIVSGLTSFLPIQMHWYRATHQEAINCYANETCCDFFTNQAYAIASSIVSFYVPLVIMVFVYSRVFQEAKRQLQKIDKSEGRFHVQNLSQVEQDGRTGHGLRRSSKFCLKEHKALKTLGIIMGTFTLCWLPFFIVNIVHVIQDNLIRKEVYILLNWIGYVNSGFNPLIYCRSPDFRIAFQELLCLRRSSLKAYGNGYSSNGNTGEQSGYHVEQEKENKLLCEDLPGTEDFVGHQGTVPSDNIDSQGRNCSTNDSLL
How it was run: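 CHO cells stably over-expressing ADRB2 were plated overnight at 37C, then dosed with compounds plus a stimulation mix containing 100uM IBMX and 25uM Ro-20-1724 for 0.5hr at room temperature. cAMP was measured by HTRF competition, 1hr.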

[17] = target: D(2) dopamine receptor (Homo sapiens) (UniProt P14416); test: Dopamine D2 receptor (DRD2) small molecule agonists, cell-based qHTS assay (AID 1963594); note: nearly all actives have a fitted effect of over 35% in size
D(2) dopamine receptor (Homo sapiens), sequence (P14416 whole entry, looked up): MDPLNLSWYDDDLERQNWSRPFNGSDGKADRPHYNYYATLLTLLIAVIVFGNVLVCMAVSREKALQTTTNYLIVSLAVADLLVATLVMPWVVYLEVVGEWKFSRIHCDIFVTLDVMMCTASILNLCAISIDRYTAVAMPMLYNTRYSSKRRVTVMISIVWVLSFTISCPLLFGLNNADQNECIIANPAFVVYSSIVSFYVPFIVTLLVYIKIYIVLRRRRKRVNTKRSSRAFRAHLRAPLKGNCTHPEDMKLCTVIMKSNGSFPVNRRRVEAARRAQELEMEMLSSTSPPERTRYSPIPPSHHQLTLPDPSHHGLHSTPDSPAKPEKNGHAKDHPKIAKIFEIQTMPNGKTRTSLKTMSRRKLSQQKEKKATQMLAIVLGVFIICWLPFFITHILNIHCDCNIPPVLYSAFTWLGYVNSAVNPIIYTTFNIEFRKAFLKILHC
How it was run: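 HEK293 cells stably expressing DRD2 were cultured 24 h at 37 C, then given Ro20-1724 (0.1 mM final) and compounds for 10 min at room temperature. NKH477 (200nM) was then added for 30 min. cAMP was read by HTRF.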

[18] = target: D(2) dopamine receptor (Homo sapiens) (UniProt P14416); test: Dopamine D2 receptor (DRD2) small molecule antagonists, cell-based qHTS assay (AID 1963595; active = well fitted inhibition curve with a large enough effect in the signal ratio in the repeat runs, with a control signal flat; the % refers to the signal ratio)
How it was run: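 In this cell-based antagonist screen, compounds act for 10 min at room temperature before a 30 min challenge with 12 nM quinpirole and 200 nM NKH477. cAMP is quantified by HTRF competition in DRD2-HEK293 cells containing 0.1 mM Ro20-1724.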

[19] = target: Beta-2 adrenergic receptor (Homo sapiens) (UniProt P07550); test: Adrenergic beta2 receptor (ADRB2) small molecule antagonists, cell-based qHTS assay (AID 1963592); note: series mostly up to about 92 µM; nearly all actives have a fitted effect of over 50% in size
How it was run: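 Assay format: CHO-ADRB2 cells, 18-20hr seeding at 37C/5% CO2, then compound plus 1nM isoproterenol agonist mix for 0.5hr RT. Homogeneous time-resolved fluorescence cAMP detection after 1hr, expressed as 665/615 nm ratio.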

[20] = target: 5-hydroxytryptamine receptor 2A (Homo sapiens) (UniProt P28223); test: 5-hydroxytryptamine receptor 2A (HTR2A) small molecule agonists, cell-based qHTS assay (AID 1963587); note: nearly all actives have a fitted effect of over 30% in size
How it was run: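 HTR2A-CHO cells, plated 18 h at 37 C/5% CO2, dye-loaded 1 h at 37 C; compounds in DMSO added by pin tool (agonist mode). Intracellular calcium flux read as kinetic fluorescence on FDSS over 2 min at 1 s intervals.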

| SMILES | Potency [1] | Potency [2] | Potency [3] | Potency [4] | Potency [5] | Potency [6] | Potency [7] | Potency [8] | Potency [9] | Potency [10] | Potency [11] | Potency [12] | Potency [13] | Potency [14] | Potency [15] | Potency [16] | Potency [17] | Potency [18] | Potency [19] | Potency [20] |
| --- | --- | --- | --- | --- | --- | --- | --- | --- | --- | --- | --- | --- | --- | --- | --- | --- | --- | --- | --- | --- |
| CCC(C)c1ccccc1 (stereo not drawn) | inactive | inactive | inactive | inactive | inactive | inactive | inactive | inactive | inactive | inactive | inactive | inactive | inactive | inactive | inactive | inactive | inactive | inactive | – | – |
| Oc1ccccc1O | inactive | inactive | inactive | inactive | inactive | inactive | inactive | inactive | – | – | – | – | – | inactive | inactive | – | inactive | inactive | inactive | – |
| O=S(=O)(O)c1cc(O)c(O)c(S(=O)(=O)O)c1 | inactive | inactive | inactive | inactive | inactive | – | inactive | inactive | inactive | inactive | inactive | inactive | inactive | inactive | inactive | inactive | inactive | inactive | inactive | inactive |
| CO[C@H]1C=CO[C@@]2(C)Oc3c(C)c(O)c4c(O)c(c(/C=N/N5CCN(C)CC5)c(O)c4c3C2=O)NC(=O)/C(C)=C\C=C[C@H](C)[C@H](O)[C@@H](C)[C@@H](O)[C@@H](C)[C@H](OC(C)=O)[C@@H]1C | inactive | inactive | inactive | inactive | – | inactive | inactive | inactive | inactive | – | – | – | – | – | – | – | – | – | – | – |
| Nc1ncnc2c1ncn2Cc1c(F)cccc1Cl | inactive | inactive | inactive | inactive | inactive | – | inactive | inactive | – | inactive | inactive | inactive | inactive | inactive | inactive | inactive | – | inactive | inactive | inactive |
| COc1cc(C(=S)N2CCOCC2)cc(OC)c1OC | inactive | inactive | inactive | inactive | inactive | inactive | inactive | inactive | – | inactive | inactive | inactive | inactive | inactive | inactive | – | inactive | inactive | inactive | inactive |
| CCCCCCCCCCCCCCC(=O)O | inactive | inactive | inactive | inactive | inactive | inactive | – | inactive | inactive | inactive | inactive | inactive | – | inactive | inactive | – | inactive | inactive | inactive | inactive |
| O=C(CCS)OCC(COC(=O)CCS)(COC(=O)CCS)COC(=O)CCS | inactive | inactive | inactive | inactive | inactive | inactive | inactive | inactive | inactive | inactive | inactive | – | inactive | inactive | inactive | – | inactive | – | inactive | inactive |
| C=CC(C)(O)CC/C=C(\C)CCC=C(C)C (stereo not drawn) | inactive | inactive | inactive | inactive | inactive | – | inactive | inactive | – | inactive | inactive | inactive | inactive | inactive | inactive | inactive | inactive | inactive | inactive | inactive |
| O=C(O)c1cc(O)c(O)c(O)c1 | inactive | inactive | inactive | inactive | inactive | inactive | – | inactive | inactive | inactive | inactive | inactive | inactive | inactive | – | inactive | – | inactive | inactive | inactive |
| OC1(c2ccc(Cl)cc2)CCNCC1 | inactive | inactive | inactive | inactive | inactive | – | inactive | inactive | inactive | inactive | inactive | inactive | inactive | – | inactive | inactive | – | inactive | inactive | inactive |
| CC(=O)c1ccccc1O | inactive | inactive | inactive | inactive | inactive | – | inactive | – | inactive | inactive | inactive | inactive | inactive | inactive | inactive | – | inactive | – | inactive | inactive |
| CN(C1CCCCC1)S(=O)(=O)c1ccccc1N | inactive | inactive | inactive | inactive | inactive | inactive | inactive | – | inactive | inactive | 37.5 µM (active) | inactive | inactive | inactive | inactive | inactive | inactive | inactive | inactive | inactive |
| C=CCCC(=O)/C=C/C1C(C)=CCCC1(C)C (stereo not drawn) | inactive | 54.5 µM (active) | inactive | inactive | inactive | – | inactive | inactive | inactive | inactive | inactive | – | inactive | inactive | inactive | inactive | inactive | inactive | inactive | inactive |
| Cc1c(O)cccc1C(=O)N[C@@H](CSc1ccccc1)[C@H](O)CN1C[C@H]2CCCC[C@H]2C[C@H]1C(=O)NC(C)(C)C | 11.9 µM (active) | inactive | inactive | inactive | inactive | inactive | inactive | inactive | – | – | – | – | – | – | – | – | inactive | inactive | – | – |
| Cc1cccc(C)c1[N+](=O)[O-] | inactive | inactive | inactive | inactive | – | – | inactive | inactive | inactive | – | inactive | inactive | inactive | inactive | inactive | – | inactive | inactive | inactive | inactive |
